Test results as given in ChEMBL document CHEMBL4513137, “CO-ADD screening of University of Manchester (UK) compounds”.
In all, about 23,000 compounds went through this assay and about 30 (0.1%) showed an effect of 50% or more. Shown is part of a subset that was picked to be rich in strong results. Entries with a potency or affinity are not part of this list.

Tested on: Pseudomonas aeruginosa
Details: Concentration 32 ug.mL-1; ASSAY_TEST Inhibition of Bacterial Growth; detection method Absorption (OD600); MEDIA CAMHB; plate type 384well; NBS; CORNING #3640; time 18 hr

| SMILES | Inhibition [%] |
| --- | --- |
| CC(=O)c1ccc(-c2ccccc2Nc2ccccc2)cc1 | 28.85 |
| Clc1cc(Br)cc(Cl)c1-c1ccccc1Nc1ccccc1 | 32.77 |
| COc1cccc(Nc2ccccc2)c1-c1c(Cl)cc(Br)cc1Cl | 61.56 |
| O=[N+]([O-])c1ccc(-c2ccccc2Nc2ccccc2)cc1 | -5.45 |
| Cc1ccccc1Nc1ccccc1-c1ccc([N+](=O)[O-])cc1 | -5.81 |
| COc1cc([N+](=O)[O-])ccc1-c1c(Nc2ccccc2)cccc1OC | 30.66 |
| O=[N+]([O-])c1ccc(-c2c(Nc3ccccc3)cccc2-c2ccccc2)cc1 | 19.1 |
| COc1ccc(Nc2ccccc2-c2ccc([N+](=O)[O-])cc2)cc1 | 65.22 |
| O=[N+]([O-])c1ccc(-c2ccccc2Nc2ccccc2)cc1C(F)(F)F | 49.55 |
| c1ccc(Nc2ccccc2-c2ncccn2)cc1 | 60.14 |
| O=[N+]([O-])c1ccc(-c2ccccc2Nc2ccccc2)cc1F | 55.36 |
